# PubChem BioAssay AID1851 (National Center for Advancing Translational Sciences (NCATS), 2009)
# In all, about 16,000 compounds went through this assay and about 5,100 (32%) were called active. Inconclusive results (about 25%) are left out. The call rests on the fitted dose curve; in most records, active means well fitted curve in the direction sought with a large enough effect; inconclusive means small, poorly fitted or top-dose-only effect, or effect the other way; inactive means no such curve, though single readings can be large or run the other way. The list shows a part of the results.
# Target: Cytochrome P450 3A4 (Homo sapiens) (UniProt P08684)
# Experiment: Cytochrome panel assay with activity outcomes
# Settings: recombinant CYP, pro-luciferin dealkylation, luminescence, p450-cyp3a4; series mostly up to 57.1 µM
# On the % scale 0 is the no-effect control and ±100 the full control effect.
# Chain of Cytochrome P450 3A4 (Homo sapiens) (P08684 whole entry, looked up): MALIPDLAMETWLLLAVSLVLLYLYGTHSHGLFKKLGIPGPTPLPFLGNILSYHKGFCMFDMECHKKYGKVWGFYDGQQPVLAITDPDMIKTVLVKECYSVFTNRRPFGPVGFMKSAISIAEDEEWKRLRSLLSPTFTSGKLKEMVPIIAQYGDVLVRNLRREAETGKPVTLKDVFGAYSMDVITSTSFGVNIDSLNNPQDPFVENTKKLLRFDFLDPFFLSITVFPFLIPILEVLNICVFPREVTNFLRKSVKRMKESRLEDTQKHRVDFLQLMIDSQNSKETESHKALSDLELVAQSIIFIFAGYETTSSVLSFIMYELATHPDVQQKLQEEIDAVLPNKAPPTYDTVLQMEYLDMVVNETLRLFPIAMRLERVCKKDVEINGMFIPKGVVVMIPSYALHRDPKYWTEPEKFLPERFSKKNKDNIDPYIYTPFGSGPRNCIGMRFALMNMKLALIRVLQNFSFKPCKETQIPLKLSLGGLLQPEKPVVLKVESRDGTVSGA
Structure (SMILES),"activity, negative = inhibition",AC50
C[C@@H]1CN2[C@H](c3ccc(Br)cc3)[C@H](C)CC[C@H]2C(=O)O1,-28.2% [at 11.4 µM] (inactive),
COc1ccc(C2/C(=C(/O)c3ccccc3)C(=O)C(=O)N2c2ccccn2)c(OC)c1 (configuration not stated),1.16% [at 2.29 µM] (inactive),
Cn1c(=O)cc(SCC(=O)NCCCN2CCOCC2)c2ccc(Cl)cc21,,7.94 µM (active)
CNCCc1ccccn1,-3.54% [at 25.6 µM] (inactive),
COc1nc(Cl)nc(Cl)c1Cl (tested in a mixture with another compound),3.03% [at 11.4 µM] (inactive),
COc1cccc(-c2cc(C(=O)N/N=C/c3ccc(OC)c(COC(C)=O)c3)c3ccccc3n2)c1,,1.78 µM (active)
[O-][N+](CCO)(CCO)c1ncnc2nc[nH]c12,-0.379% [at 11.4 µM] (inactive),
Cc1ccc(-n2c(SCC(=O)NCc3ccco3)nc3sc4c(c3c2=O)CC(C)(C)SC4)cc1,,2 µM (active)
O=C(NCCc1c[nH]c2ccccc12)C1CCN(c2nnc(N3CCCC3=O)s2)CC1,,8.91 µM (active)
c1csc(CNc2ncncc2-c2ccc3c(c2)OCO3)c1,,inactive
C[C@H](NCCc1ccc(O)cc1)[C@@H](O)c1ccc(O)cc1,,inactive
O=C(NCCCN1CCCCCC1)[C@@H](c1ccccc1)C1CCCCC1,,3.98 µM (active)
Cn1c(=O)oc2cc(S(=O)(=O)NCCC(=O)N3CC=C(c4ccccc4)CC3)ccc21,,12.6 µM (active)
CSc1nsc(/C=C/Nc2ccc(Cl)cc2)c1C#N,,8.91 µM (active)
COc1cc([C@H](O)C(=O)O)ccc1O,,inactive
CCCCCCCCCCCC1=C(O)C(=O)C=C(O)C1=O,,inactive
Cc1cc2nc3c(=O)[nH]c(=O)nc-3n(CC(O)C(O)C(O)CO)c2cc1C (configuration not stated),,inactive
Cc1ccc(S(=O)(=O)N[C@H]2COC(=O)C/C=C\[C@@H](C)[C@H](NS(=O)(=O)c3ccc(C)cc3)COC(=O)[C@H](C)NC(=O)C/C=C\[C@H]2C)cc1,-35.2% [at 11.4 µM] (inactive),
O=C(N/N=C/c1cccc(Oc2ccccc2)c1)c1cccc(Br)c1,,inactive
O=C(NNC(=O)c1cc2cc3ccccc3nc2s1)c1cccc(Cl)c1,,inactive
COc1ccc2[nH]c3cc4c(=O)c5cc(OC)ccc5[nH]c4cc3c(=O)c2c1,-0.294% [at 11.4 µM] (inactive),
O=C(CN1C(=O)c2cccc3cccc(c23)C1=O)N1CCCCCC1,,10 µM (active)
COc1ccc(CCn2c(=N)c(C(=O)NCc3ccco3)cc3c(=O)n4ccccc4nc32)cc1,,14.1 µM (active)
C[C@](N)(COP(=O)(O)O)C(=O)O,,inactive
COc1ccc(-c2n[nH]c(C)c2-c2ccc(Cl)cc2)c(O)c1,,14.1 µM (active)
COC(=O)c1sc2ncccc2c1OCc1c(Cl)cccc1Cl,-24.4% [at 11.4 µM] (inactive),
CC(=O)Nc1ccc(S(=O)(=O)NCC2CCC(C(=O)N3CCN(c4ccccn4)CC3)CC2)cc1 (configuration not stated),,12.6 µM (active)
